Pf growth 96h – P. falciparum growth inhibition at 96 hour, primary screen for plastid delayed-death inhibitors; AID 504834; P. falciparum luciferase reporter growth, 96 h; Potency, µM (series often up to 28.7 µM), inactives show top-dose activity change, negative = inhibition, actives largely listed as inhibitors; 6.9% of 320,000 active; also: potency is read from the fitted curve at half-maximal effect; % is scaled to controls: 0 for no effect and ±100 for the full control effect
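P. falciparum expressing integrated firefly luciferase, in erythrocytes at 2% hematocrit, 0.05% parasitemia, incubated with compounds 96 h at 37 C, 5% CO2. Growth inhibition read as loss of luminescence; two-generation exposure targets delayed-death apicoplast inhibitors.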
SARS PLP yeast – inhibitors of SARS-CoV papain-like protease in yeast | 0.19% of 330,000 active | Potency, µM (highest dose often 32.9 µM), for the others: at the top dose activity, positive = growth rescue, most hits filed as activators | S. cerevisiae expressing SARS-CoV PLpro, growth rescue; calls by dose curve; also: potency is read from the fitted curve at half-maximal effect; 0% is about no effect; nearly all actives have a fitted effect of over 55% in size
HCV inhibitor – HCV inhibition | Huh7.5.1 HCVcc-Cre infection, luciferase reporter, 44 h | Potency, µM (top dose mostly 41.8 µM), for the others: at the highest dose activity change, negative = inhibition, hits mostly inhibitors | 3.4% of 340,000 active | AID 651820; also: potency is read from the fitted curve at half-maximal effect; % is scaled to controls: 0 for no effect and ±100 for the full control effect
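HCVcc-Cre virus at an moi near 0.5 was added right after compound to cells cultured 4 h from seeding (1,000 cells/well). Luciferase activity was determined 44 h later, 15 min after substrate addition at RT.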
Sm TGR inh – blocks Schistosoma mansoni thioredoxin glutathione reductase. 3% of 360,000 active. purified TGR, DTNB reduction, TNB absorbance 405 nm. AID 485364. Potency, µM (highest dose often 114 µM), without a hit: at the highest dose activity change, negative = inhibition, actives largely listed as inhibitors; also: potency is read from the fitted curve at half-maximal effect; % is scaled to controls: 0 for no effect and ±100 for the full control effect; nearly all actives have a fitted effect of over 60% in size
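TGR 20 nM + NADPH 100 uM (dispensed conc.), cpd preinc 15 min RT; start with NADPH (500 uM addition) then DTNB (15 mM addition). Kinetic TNB absorbance, 405 nm filter. Four-parameter Hill fit across titration.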
Pf growth 48h – inhibits P. falciparum growth in the first generation, 48 h. P. falciparum luciferase growth in erythrocytes, 48 h. Potency, µM (titrated, usually from 28.7 µM), without a hit: at the highest dose activity change, negative = inhibition, actives largely listed as inhibitors. 5.9% of 310,000 active; also: potency is read from the fitted curve at half-maximal effect; % is scaled to controls: 0 for no effect and ±100 for the full control effect
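Compounds are pin-transferred into medium, infected erythrocytes (2% hematocrit, 0.1% parasitemia final) are added, and plates sit one parasite generation at 37 C in 5% CO2. Detection reagent is then added and luminescence measured.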
HCMV antiviral – human cytomegalovirus inhibition. HFF cells, HCMV-luciferase reporter, 72 h; stronger effect = lower value. activity change, negative = inhibition, % at 57.5 µM. 4.5% of 410,000 active. AID 1259415; in the data active = activity change below about -60%; inconclusive = no clear call, values can overlap the other calls; inactive = above about -39%; also: % is scaled to controls: 0 for no effect and ±100 for the full control effect
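Two-dose cell screen: HFF monolayers treated with compounds and infected with luciferase-expressing HCMV at 1 PFU/cell, 72 h at 37C, then lysed for luciferase measurement.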
The depositor's hits bear a star; ? = inconclusive; nt = no result shown; + = active, no number. An excerpt weighted towards active compounds, which were near 15% of everything screened. Unless noted, calls follow the shape of the dose curve; as a rule, active = well fitted curve in the direction sought with a large enough effect; inconclusive = small, poorly fitted or top-dose-only effect, or another doubt; inactive = no such curve, though single readings can be large; an effect the other way counts as inactive or inconclusive.

SMILES	Pf growth 96h	SARS PLP yeast	HCV inhibitor	Sm TGR inh	Pf growth 48h	HCMV antiviral
CN(C)Cc1c(O)ccc2c(-c3ccccc3)cc(=O)oc12	9.3µM*	-1%	0%	20%	-9%	-35
CCN1C(=O)[C@H]2[C@@H](c3ccc(-c4ccc5c(c4)OCO5)c(OC)c3)N[C@@](C)(C(=O)OC)[C@H]2C1=O	nt	-8%	3.2µM*	nt	nt	-28
COc1ccc2nc(-c3ccccc3)nc(SC)c2c1	nt	nt	11µM*	nt	nt	26
COc1ccc2c(=O)c3c(=O)n(Cc4ccccc4)c(C(C)C)nc3oc2c1	nt	nt	-11%	nt	nt	-30
O=C(O)C1(Cc2nc3ccccc3[nH]2)CCCC1	29%	0%	0%	4%	32%	24
Cc1ccc(S(=O)(=O)N2C[C@H]3N(C(=O)OC(C)C)N(C(=O)OC(C)C)C[C@H](OC(=O)Nc4cccs4)[C@@]3(O)C2)cc1	nt	nt	nt	nt	nt	17
Cc1ccc(NC(=O)C2OCCc3ccccc32)cc1Cl (stereo not given)	8.3µM*	-3%	-7%	11%	-7%	10
Cc1ccc(SC[C@H](C)CN2CC[C@H](NC(=O)OCc3ccccc3)CCC2=O)cc1	?	-1%	-14%	-8%	-14%	-30
CC(C)Cn1c(N)c(C(=O)COC(=O)CC23CC4CC(CC(C4)C2)C3)c(=O)n(C)c1=O	?	-16%	6.3µM*	9%	nt	-67*
O=C1Nc2cc(C(=O)N3CCC4(CC3)OCCO4)ccc2NC1CSCc1cccc(F)c1 (stereo not given)	1%	-3%	nt	50µM*	-7%	nt
COc1ccc2c(C)cc(SCC(=O)c3ccc4c(c3)OCO4)nc2c1	?	6%	10µM*	21%	?	35
CN(c1ccccc1)S(=O)(=O)c1cccc(NC(=O)c2ccc(=O)[nH]n2)c1	nt	2%	?	nt	nt	?
Cc1noc(C)c1CN1CCN2C(C(=O)Nc3ccccc3)=COC2=NC1=O	nt	nt	nt	nt	nt	5
C[C@@H](NCCCn1cnc2c(OCc3ccccc3)ncnc21)c1cccc2ccccc12	nt	nt	?	nt	nt	-31
CCc1ccc(C(c2ccccc2)c2c[nH]c3ccc(C)cc23)s1 (stereo not given)	nt	nt	nt	-14%	nt	11
Cc1cccc(NC(=O)CN2C(=O)S/C(=C\c3ccccn3)C2=O)c1	4.1µM*	1%	-20%	-3%	-17%	-36
Cc1ccccc1C(=O)Nc1cccc(NC(=O)c2ccc(F)cc2)c1	10µM*	-3%	?	-20%	-11%	?
O=C1Nc2cc(C(=O)N3CCN(c4ccccc4F)CC3)ccc2NC1CSCc1ccccc1F (stereo not given)	?	29%	nt	?	-16%	nt
CC(C)Oc1ccc(CNC(=O)CN2C(=O)c3cccnc3Oc3ccc(Cl)cc32)cc1	nt	nt	nt	-11%	nt	0
CC(=O)C1CN(S(=O)(=O)c2ccc(C)cc2)C(c2ccccc2)CC1C (stereo not given)	nt	nt	nt	nt	nt	-60*
CN(CCC1CCOCC1)C(=O)CC1C(=O)NCCN1C/C=C/c1ccccc1 (stereo not given)	40%	1%	8%	2%	-2%	-20
CN(C)c1ccc(-c2csc(C(C)(O)c3ccc(F)c(F)c3)n2)cc1 (stereo not given)	nt	nt	nt	nt	nt	-64*
CC(NC(=O)C(=O)N1CCCCC1)C(c1cccs1)N1CCN(c2ccccc2)CC1 (stereo not given)	?	-6%	3%	0%	?	+
Oc1c(Cl)cc(Cl)cc1C=Nc1cc(C(F)(F)F)ccc1N1CCc2ccccc2C1	-101%	-9%	?	-22%	71%	-100*
CN(C)/C=C1\N=C(c2ccccc2)OC1=O	35%	-6%	?	3%	27%	-22
O=C(Cn1nnc2ccccc2c1=O)NC1CCCc2ccccc21 (stereo not given)	10µM*	3%	-6%	-10%	8%	-39
CC1(C)COC(/C=C/c2cccc([N+](=O)[O-])c2)=N1	-31%	-6%	?	2%	?	-95*
